Screening results as filed in PubChem BioAssay.
Only a selection was taken, and hits are over-represented in it overall.
Dicer processing: inhibitors of Dicer pre-microRNA processing, primary screen, biochemical, cat-ELCCA, chemiluminescence | Endoribonuclease Dicer (Homo sapiens), Q9UPY3 | AID 1347074, 2019 | z-score at 25 µM | cat-ELCCA pre-miR-21 Dicer processing; stronger effect = higher value | 6% of 47,000 active; in the data active = z-score above about 3, passing the limit was not always enough;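 note: plate controls were vehicle for no effect and no enzyme for full effect; higher signal means more uncleaved substrate so more Dicer inhibition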
Target sequence (Q9UPY3 whole entry, looked up): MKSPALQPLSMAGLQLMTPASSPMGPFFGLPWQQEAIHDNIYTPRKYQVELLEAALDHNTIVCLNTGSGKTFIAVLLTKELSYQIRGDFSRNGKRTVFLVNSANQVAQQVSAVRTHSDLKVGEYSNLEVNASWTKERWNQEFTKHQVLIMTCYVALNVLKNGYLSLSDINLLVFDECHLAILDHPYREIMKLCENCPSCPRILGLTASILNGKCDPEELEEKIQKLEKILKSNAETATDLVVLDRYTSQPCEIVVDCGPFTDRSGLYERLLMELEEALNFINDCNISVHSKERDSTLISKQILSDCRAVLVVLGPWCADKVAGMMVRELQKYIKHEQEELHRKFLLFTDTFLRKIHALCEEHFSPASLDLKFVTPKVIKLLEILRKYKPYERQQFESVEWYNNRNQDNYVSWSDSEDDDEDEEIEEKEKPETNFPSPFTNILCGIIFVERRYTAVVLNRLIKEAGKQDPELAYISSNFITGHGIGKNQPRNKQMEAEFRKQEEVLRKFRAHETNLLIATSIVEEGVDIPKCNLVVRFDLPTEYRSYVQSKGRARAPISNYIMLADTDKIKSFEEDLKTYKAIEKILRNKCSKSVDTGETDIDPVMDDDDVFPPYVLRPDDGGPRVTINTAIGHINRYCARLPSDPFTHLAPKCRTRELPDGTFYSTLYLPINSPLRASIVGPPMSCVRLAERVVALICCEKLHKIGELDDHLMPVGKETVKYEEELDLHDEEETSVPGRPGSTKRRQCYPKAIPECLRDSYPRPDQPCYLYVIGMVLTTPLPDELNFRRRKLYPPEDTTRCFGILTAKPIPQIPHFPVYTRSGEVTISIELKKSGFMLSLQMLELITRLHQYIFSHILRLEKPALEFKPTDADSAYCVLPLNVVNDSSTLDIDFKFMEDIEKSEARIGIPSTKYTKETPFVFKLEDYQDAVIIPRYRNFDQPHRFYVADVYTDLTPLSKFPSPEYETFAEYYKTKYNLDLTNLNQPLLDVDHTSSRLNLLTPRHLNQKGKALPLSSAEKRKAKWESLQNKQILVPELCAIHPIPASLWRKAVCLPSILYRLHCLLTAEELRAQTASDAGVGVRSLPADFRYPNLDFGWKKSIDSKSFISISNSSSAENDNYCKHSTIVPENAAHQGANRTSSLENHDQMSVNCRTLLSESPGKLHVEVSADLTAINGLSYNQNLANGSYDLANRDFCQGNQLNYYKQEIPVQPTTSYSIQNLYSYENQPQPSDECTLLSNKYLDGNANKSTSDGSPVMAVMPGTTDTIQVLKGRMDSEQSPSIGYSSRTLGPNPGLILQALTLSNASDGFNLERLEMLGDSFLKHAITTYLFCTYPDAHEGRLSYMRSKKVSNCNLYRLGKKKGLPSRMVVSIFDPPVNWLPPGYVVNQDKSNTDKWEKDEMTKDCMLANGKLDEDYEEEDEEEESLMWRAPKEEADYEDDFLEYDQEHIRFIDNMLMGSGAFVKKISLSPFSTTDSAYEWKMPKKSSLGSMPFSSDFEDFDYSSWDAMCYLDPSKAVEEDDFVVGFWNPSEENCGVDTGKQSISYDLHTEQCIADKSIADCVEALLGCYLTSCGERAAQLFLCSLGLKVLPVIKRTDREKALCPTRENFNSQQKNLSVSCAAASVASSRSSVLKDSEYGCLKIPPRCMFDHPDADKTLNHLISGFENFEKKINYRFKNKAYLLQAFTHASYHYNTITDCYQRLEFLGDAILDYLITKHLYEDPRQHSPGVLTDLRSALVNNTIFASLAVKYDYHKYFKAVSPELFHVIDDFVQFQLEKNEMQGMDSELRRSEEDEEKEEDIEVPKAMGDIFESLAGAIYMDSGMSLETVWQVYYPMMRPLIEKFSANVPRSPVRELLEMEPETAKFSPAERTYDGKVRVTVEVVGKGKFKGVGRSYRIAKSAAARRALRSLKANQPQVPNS
* hit, by the source's call.

SMILES	Dicer processing
CCCOc1ccc(C2C(C(=O)OC(C)C)=C(C)Nc3nc4ccccc4n32)cc1 (stereo unspecified)	-0.19
CCCCN1C(=O)C(O)(CC(=O)c2ccc(C)s2)c2cc(Br)ccc21 (stereo unspecified)	2.3
COc1ccc(C2=NN3C(C2)c2ccccc2OC3c2cccs2)cc1 (stereo unspecified)	1.5
Cc1cc(Br)ccc1NCN1C(=O)c2ccccc2C1=O	9.1
COc1cccc(C2c3c(oc4ccccc4c3=O)C(=O)N2c2ccccn2)c1 (stereo unspecified)	1.9
COc1ccc(-c2noc(-c3ccc(OC)cc3)n2)cc1	1.3
O=S(=O)(Nc1ccc(N2CCCCC2)cc1)c1cc(S(=O)(=O)c2ccccc2)cs1	5.3*
COc1cccc(C2Nc3cccc4cccc(c34)N2)c1O	0.69
CS(=O)(=O)c1ccc2nc(N)sc2c1	2.5
CC(C)c1ccc(NNC(N)=S)cc1	0.04
Cn1nc(-c2ccc(Sc3ccc(Cl)cc3)s2)cc1C(F)(F)F	-0.62
NC(=O)CSc1nc2ccccc2n1CCO	12
CSc1ccccc1NC(=O)c1cnn2c1NC(c1cccs1)CC2C(F)(F)F (stereo unspecified)	2.1
O=C(CSC1=NCCS1)Nc1nc2ccccc2s1	-0.6
COc1ccc(N2CCN(S(=O)(=O)c3ccc(Cl)cc3)CC2)cc1	0.4
COc1ccc(-c2[nH]ncc2/C=C(\C#N)S(C)(=O)=O)cc1	-0.1
Cc1c(NC(=O)COC(=O)CN2C(=O)C(=O)c3ccccc32)c(=O)n(-c2ccccc2)n1C	3.8*
CC(C)(C)c1ccc2c(c1)CN(c1cccc(C(=O)O)c1)CO2	-0.89
Cc1ccc2nc(-c3ccc(N)cc3)[nH]c2c1	4*
O=C1CSC(c2cccnc2)N1CCc1ccc(Cl)cc1 (stereo unspecified)	6.5
CC(=O)OCc1cc(/C=N/N(C(C)=O)c2ccccc2)nn1-c1ccccc1	3.5*
CCOc1ncnc2c1sc1nc(C)cc(C)c12	1.1
CCC(C)NC(=O)CN1C(=O)c2cccc3cccc1c23 (stereo unspecified)	0.41
Cc1ccc2nc(C3C(=O)c4ccc(O)cc4C3=O)cc(C)c2c1 (stereo unspecified)	3.7*
NC(N)=NC(N)=Nc1c(F)cccc1F	1.3
SMILES	Dicer processing
Cc1cc(Cl)c(OC(=O)c2c(Cl)cccc2Cl)c(Cl)c1	-1.2
COc1nc2ccccc2nc1CCC(=O)O	3.8*
COc1ccc(COC(=O)C2=C(C)NC3=C(C(=O)CCC3)C2c2cc3c(cc2Cl)OCO3)cc1 (stereo unspecified)	4.2*
Cc1ccc(-c2c3c(=O)n(C)c(=O)n(C)c3cn2C(C)(C)C)cc1	0.54
CCOC(=O)CNC(=O)c1ccccc1	2.8
COc1ccc2c(c1)CN(Cc1ccccc1)CO2	-0.05
O=c1c2oc3nc(-c4ccccc4)cc(-c4ccco4)c3c2ncn1/N=C/c1ccc2c(c1)OCO2	2.1
CC(C)(C)OC(=O)N1C(C(=O)O)COC1(C)C (stereo unspecified)	2.2
Cc1cc(C)cc(NC(=O)Nc2cc(C(C)(C)C)nn2C)c1	-1.1
Cn1c(NCCCO)nc2c1c(=O)n(Cc1ccc(Cl)cc1)c(=O)n2C	2.4
COc1cc(C2c3c(oc4ccccc4c3=O)C(=O)N2c2nnc(C)s2)ccc1OCCC(C)C (stereo unspecified)	-0.62
c1ccc(OCc2nnc3sc(-c4cccnc4)nn23)cc1	-0.56
CCN(CC)CCCC(C)Nc1nc(C)nc2ccccc12 (stereo unspecified)	4.3*
Fc1cccc2c(OC3CCN(Cc4ccccc4)CC3)cc(C(F)(F)F)nc12	-2
CSC1=N/C(=C\c2ccc(Cl)cc2Cl)C(=O)N1Cc1ccccc1	-0.6
CCC(=O)Oc1ccc2oc(-c3ccc(OC)cc3)cc(=O)c2c1	0.96
CC(C)(O)C#Cc1ccc(C(=O)N2CCN(Cc3ccc4c(c3)OCO4)CC2)cc1	0.59
Cc1cn(CCC(=O)Nc2nn(C)c3ccccc23)c2ccccc12	2.9
COc1ccccc1Nc1nc(-c2c(C)nc3ccccn23)cs1	0.77
CNC(=O)c1ccccc1S(=O)c1ccc(Cl)cc1C(=O)O (stereo unspecified)	-0.95
Cc1ccc(C)n1-c1ccc(C2(O)CCSc3ccccc32)cc1 (stereo unspecified)	2.4
COCCCNC(=S)N/N=C/c1ccc(O)cc1O	-2.7
CCSc1nc(-c2ccc(Cl)cc2)[nH]c(=O)n1	-3.4
COC(=O)C1=C(C)NC2=C(C(=O)CC(C)(C)C2)C1c1ccc(C)cc1 (stereo unspecified)	-0.27
Cc1cc(C)nc(SCC(=O)c2ccccc2)n1	-0.31
SMILES	Dicer processing
CCOCCOC(=O)C(C)Oc1ccc2c(=O)c(Oc3cc(C)c(Cl)c(C)c3)coc2c1 (stereo unspecified)	-0.19
CCCCOc1ccc(C2c3c(oc4ccccc4c3=O)C(=O)N2c2nnc(C)s2)cc1 (stereo unspecified)	-0.34
CCCCNC(=O)N(C)c1nncnc1C(=O)NC	-0.1
O=C(/C=C/c1ccccc1)NC(=S)Nc1ccc(OC(F)(F)F)cc1	-0.76
CCCc1n(CC(O)COc2cccc(C)c2)c2ccccc2[n+]1C (stereo unspecified)	-0.27
O=C(CCSc1nnnn1-c1ccccc1)Nc1ccc2c(c1)OCCO2	-0.04
CC(C)CSc1nc2ccccc2n1CC(=O)O	3.2*
CCOc1ccccc1/C=C1N=C(/C=C/c2ccccc2)OC/1=O	2
Cc1ccc2c(C)nc(Nc3nc(C)cc(C)n3)nc2c1	0.47
N#CC(=C1SCCS1)S(=O)(=O)Cc1ccco1	-0.54
COCc1cc(C)nc2sc(C(=O)OC)c(N)c12	1
CCOC(=O)C(C)Oc1cc(OC(C)C(=O)OCC)c2c(=O)cc(-c3ccccc3)oc2c1 (stereo unspecified)	4.1*
COC(=O)c1c(-c2c(Cl)cccc2Cl)noc1NC(=O)O/N=C(\N)c1c(Cl)cccc1Cl	1.6
Cc1ccc(CN2C(=O)C(O)(CC(=O)c3ccc(C)o3)c3cc(Cl)ccc32)cc1 (stereo unspecified)	3.7*
O=C(O)CNc1nc(-c2ccccc2)c2cc(Br)ccc2n1	-0.5
CC(=O)c1ccc(Oc2ccc([N+](=O)[O-])c(Oc3ccc(C(C)=O)cc3)n2)cc1	-0.83
Cc1cc(C)c2c(N)c(C(=O)c3ccccc3)sc2n1	-0.42
CCSc1nc2c(c(=O)n(C)c(=O)n2C)n1Cc1ccccc1C	-0.76
Cc1ccc(-c2nnc3c4ccccc4c(C)nn23)cc1S(=O)(=O)N1CCCC1	3.2*
COc1ccc(N=C(N)N=C(N)N)cc1	6.3*
COc1ccc(CN2CCN(S(C)(=O)=O)CC2)cc1OC	2.2
O=C(O)c1ccc2c(=O)n3c4ccc(Cl)cc4nc3c3ccc(C(=O)O)c1c23	0.93
Cn1cc(C(=O)c2ccc(Cl)cc2)cc1/C=C(\C#N)C(=O)c1ccc(Cl)cc1	0.1
CCN1C(=O)C(O)(CC(=O)c2cccs2)c2ccccc21 (stereo unspecified)	0.2
Cc1nn(C)c(NCc2cccs2)c1[N+](=O)[O-]	-0.21
CN(C)c1ccc(/C=C2/OC(=S)NC2=S)cc1	3.4*
S=c1[nH]nc(-c2cccc3ccccc23)n1Cc1ccco1	0.42
